High-throughput results from PubChem.
aSyn 5UTR act = Activators via SNCA 5'UTR binding, MLPCN | activity score, % (tested at 7.5 µM), hits read low | alpha-synuclein 5'UTR reporter, activators screen | actives 7.1% (n = 300,000); in the data active means activity score below about -60%
Numbers without * were called inactive. The list is a sample of the results.

SMILES | aSyn 5UTR act
CC(/C=N/NC(=O)Cc1cccn1C)=C\c1ccco1 | -69*
CCCn1cc(NC(=O)c2cc(-c3ccccc3)on2)cn1 | -134*
NC(=O)c1ccsc1NC(=O)CCc1ccccc1 | -153*
Nc1cc(N)nc(SCc2ccccc2)n1 | -110*
CS(=O)(=O)N1CCc2cc(C(=O)OCC(=O)c3ccccc3)ccc21 | -138*
Cc1cccc2c1OCC/C2=N\NC(=O)COc1ccccc1 | -86*
Cc1ccsc1/C=N/NC(=O)c1ccco1 | -81*
O=c1cc(-c2ccc(O)cc2)oc2ccccc12 | -138*
CCN(CC)c1ccc(/C=C2\SC(=O)N(C(C)C)C2=O)o1 | -103*
CN(C)/C=C/C(=O)c1ccc(Oc2ccccc2)cc1 | -136*
O=C(COc1ccc2c(c1)CCC2)N1CCc2ccccc21 | -123*
CCCC1CCC(c2ccc(OCC)cc2)=CC1=O (stereo not drawn) | -216*
O=C(Nc1ccc2c(c1)OCO2)N1CCCC1 | -88*
COc1ccc(Nc2nc(-c3sc(C)nc3C)cs2)c(OC)c1 | -124*
CCOC(=O)Cc1csc(NC(=O)/C=C/c2ccc(Cl)cc2)n1 | -64*
CC(C)c1cc(C(=O)Nc2cc(Br)ccc2O)no1 | -291*
Cc1csc2ncc(C(=O)NCCc3ccccc3)c(=O)n12 | -134*
COc1cccc(Nc2ncnc3sccc23)c1 | -118*
Brc1ccc(C2=Nc3cccc4cccc(c34)N2)o1 | -74*
Cc1cccc(CS(=O)(=O)c2ncc(Cl)c(C(=O)Nc3nnc(C(C)C)s3)n2)c1 | -98*
CN(C)/C=C(\C#N)C(=O)N/N=C/c1ccccc1 | -69*
COCCNC(=O)c1ccc2c3n(nc2c1)-c1ccccc1CO3 | -108*
COc1ccc(CNC(=O)c2ccc(-c3ccccc3)cc2)cc1 | -115*
Cc1cccc(-n2ncc3c(N(CCO)CCO)ncnc32)c1 | -106*
Cc1cc(O)c(-c2cc(C(=O)Nc3cccnc3)[nH]n2)cc1C | -188*
SMILES | aSyn 5UTR act
Nc1ccccc1-c1nnc(-c2ccccc2N)n1N | -113*
CCCCOc1ccc(-c2csc(N)n2)cc1[N+](=O)[O-] | -141*
O=C(CN1C(=O)S/C(=C\c2ccc(O)cc2)C1=O)c1ccccc1 | -157*
CCc1ccc(/C=N\NC(=O)c2ccc(Br)o2)s1 | -167*
COC(=O)Cc1ccc2sc(-c3ccccc3)nc2c1 | -208*
CC(C)n1nnnc1SCC(=O)c1ccc2c(c1)OCCO2 | -145*
O=C(Nc1nnc(-c2ccco2)s1)C1CCCCC1 | -95*
S=C(c1ccc(-c2ccccc2Cl)o1)N1CCOCC1 | -137*
COC(=O)c1cn[nH]c1NC(=S)Nc1ccc(C)cc1Cl | -127*
CC(C)COc1ccc(-c2nnn(CC(=O)N3CCCC3)n2)cc1 | -89*
O=Cc1ccc(OCc2ccc3c(c2)OCO3)cc1 | -77*
Cc1nc(SCc2cccc(C(=O)O)c2)nc2c1CCCC2 | 59
Cc1cc(/C=C(/C#N)C(=O)Nc2ccccc2)c(C)n1-c1cccnc1 | -160*
CC(=O)c1c(C)[nH]c(C(=O)Nc2cc(C)cc(C)c2)c1C | -78*
Clc1ccc2nc(COc3ccccc3)[nH]c2c1 | -151*
O=S(=O)(c1ccc(N2CCCC2)cc1)C(F)(F)F | -149*
CC(=O)Nc1ccc(Nc2nc(-c3sc(C)nc3C)cs2)cc1 | -77*
CCC(c1nnc(SCc2nc3ccccc3s2)n1Cc1ccccc1)N(C)C (stereo not drawn) | -101*
CC1CCc2sc(C(=O)Nc3ccc(C(N)=O)cc3)cc2C1 (stereo not drawn) | -119*
CCOC(=O)/C=C/c1cnn(-c2ccccc2)c1 | -113*
c1ccc(-c2nc(-c3ccc(-c4ccon4)s3)no2)cc1 | -104*
C[C@@H](CO)NC(=O)c1ccc2c3n(nc2c1)-c1ccc(Cl)cc1CO3 | -192*
COc1ccc(OC)c(NC(=O)c2cc3sccc3n2C)c1 | -93*
O=C(NC(=S)Nc1ccc(CN2CCCCC2)cc1)c1cccc(OCc2ccccc2)c1 | -65*
Cc1cccc(NC(=O)c2ccc(C)c(S(=O)(=O)N3CCCCC3)c2)n1 | -116*
SMILES | aSyn 5UTR act
O=C(N/N=C/C=C/c1ccc([N+](=O)[O-])cc1)c1cccs1 | -77*
O=C(Cc1ccccc1)NNC(=S)NC(=O)c1cccs1 | 75
CCN1CCN(c2ccc(NC(=O)c3ccc([N+](=O)[O-])o3)cc2Cl)CC1 | 126
CCN(CC)c1ccc(/C=N/NC(=O)c2cccc(S(=O)(=O)Nc3ccccc3OC)c2)c(O)c1 | 95
O=c1[nH]c(-c2ccccn2)nc2sc(-c3ccccc3)cc12 | -91*
COc1ccc(/C=C/C(=O)c2ccc([N+](=O)[O-])o2)cc1 | -62*
Cc1ccc(-c2onc3ccc(C(=O)O)cc23)cc1 | -200*
Cc1ccccc1NC(=S)N=Nc1c(O)n(C)c2ccc(S(=O)(=O)N3CCOCC3)cc12 | 78
COc1ccccc1NC(CC(=O)c1ccccc1)C(=O)OCC(=O)c1ccc(C)c(C)c1 (stereo not drawn) | -127*
CC1CCC(NC(=O)Cn2c(=O)[nH]c3ccsc3c2=O)CC1 (stereo not drawn) | -130*
O=C(NN=C1CCCCCC1)c1c[nH]c2ccccc12 | -77*
COc1ccc(/C(C)=N/NC(=O)c2cccc(S(=O)(=O)N3CCCC3)c2)c(O)c1 | 78
Cc1ccc(N2C(=O)c3ccc(N)cc3C2=O)cc1C | -131*
Cn1c(=N)n(CC(=O)c2ccc(Cl)c(Cl)c2)c2ccccc21 | 81
O=C(COC(=O)CNC(=O)c1ccccc1)Nc1nc(-c2ccccc2)cs1 | -71*
Clc1ccc(-c2nnc(-c3ccco3)o2)cc1 | -203*
Cc1nn(-c2nnc(NC3CCCCC3)nn2)c(C)c1Br | -165*
C/C(=C\c1ccccc1)C(=O)Nc1ccc(Cl)cn1 | -180*
O=C(Nc1cccc(-c2nc3cc(Cl)ccc3o2)c1)C1CCCO1 (stereo not drawn) | -72*
CCN1C(=O)S/C(=C\c2ccc(N3CCOCC3)cc2C)C1=O | -148*
O=C(Nc1nc(=O)c2ccccc2s1)c1ccc(Cl)cc1 | -140*
NNCCc1ccccc1 | -133*
Oc1ccc(Br)cc1C=Nc1ccc2c3c(cccc13)CC2 | -69*
Cn1ccnc1SCC(=O)Nc1ccc2c(c1)OCO2 | -107*
COc1ccc2nc(SCC(=O)c3ccco3)[nH]c2c1 | -105*
SMILES | aSyn 5UTR act
COc1ccc(/C=C2\SC(=S)N(CCCC(=O)N3CCCCC3CCO)C2=O)cc1 (stereo not drawn) | 68
CCS(=O)(=O)c1ccc(OC)c(N=Nc2ccc(O)c3ncccc23)c1 | 66
Cc1ccc(C2=NN3C(C(=O)c4ccccc4)Oc4ccccc4C3C2)cc1 (stereo not drawn) | -146*
COc1ccc2c(C)c(C)c(=O)oc2c1OC | -84*
Cc1ccc(-c2ccc(SCC(=O)NCC3CCCO3)nn2)cc1 (stereo not drawn) | -85*
O=C(CSc1nc2ccsc2c(=O)n1NC(=O)c1ccccc1)NCc1ccco1 | -70*
CC(C)(C)c1ccc(/C=C/C(=O)Nc2nncs2)cc1 | -88*
Cc1c(O)ccc(/C(Cc2ccc3ccccc3n2)=N\N)c1O | -64*
CCc1nc2oc3cc(OC)ccc3c(=O)c2c(=O)n1-c1ccccc1 | -124*
O=C(Nc1ccc2c(c1)CCC2)c1ccc(Cl)nc1 | -156*
COc1ccc(/C=C/C(=O)N2CCCc3ccccc32)cc1 | -93*
O=C(Oc1ccccc1)N1CCN(c2ccccc2F)CC1 | -65*
O=C(Nc1nccs1)c1ccc2c(=O)n3c(nc2c1)CCCCC3 | -129*
COc1ccc(CNC(=O)c2ccc(N3CCCC3=O)cc2)cc1 | -71*
O=C(c1ccc(F)cc1)c1ccc(-c2ccc(F)cc2)nc1 | -141*
c1ccc(CSc2nnc(SCc3ccccn3)s2)nc1 | -118*
